Records with an inconclusive call do not appear. Unmarked numbers belong to inactive results. The source made the active and inactive calls. Calls follow the shape of the full dose curve.
Experiment: qHTS assay to identify small molecule antagonists of the estrogen receptor alpha (ER-alpha) signaling pathway using the BG1 cell line (AID 743080);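 also: BG1 cells stimulated with 17beta-estradiol alongside compound; nearly all actives have a fitted effect of over 25% in size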
Details: BG1Luc4E2 ERE-luciferase antagonist mode, luminescence; series mostly up to 70.3 µM; activity change, negative = inhibition: at the top concentration
Description: National Center for Advancing Translational Sciences [NCATS]
NIH Chemical Genomics Center [NCGC]
U.S. Environmental Protection Agency [EPA]
National Institutes of Environmental Health Sciences [NIEHS]
National Toxicology Program [NTP]
U.S. Food and Drug Administration [FDA]
Estrogen receptor (ER), a nuclear hormone receptor, plays an important role in development, metabolic homeostasis and reproduction. Endocrine disrupting chemicals (EDCs) and their interactions with steroid hormone receptors like ER causes disruption of normal endocrine function. Therefore, it is important to understand the effect of environmental chemicals on the ER signaling pathway. To identify ER antagonists, BG1-Luc-4E2 cell line (provided by Dr. Michael Denison from University of California) has been used to screen the Tox21 10K compound library. BG1Luc4E2 cell line endogenously expresses full-length ER-alpha and is stably transfected with a plasmid containing four estrogen responsive elements (ERE) upstream of a luciferase reporter gene.
Tox21 Assay Protocol Summary:
BG1-Luc-4E2 cells were cultured in phenol red free assay medium containing 10% charcoal stripped FBS for 5 days before the assay was performed. The cells were dispensed at 4,000 cells/4 uL of assay medium per well into white wall/solid-bottom 1536-well plates using a Multidrop Combi (ThermoFisher Scientific, Waltham, MA) dispenser. The assay plates were incubated at a 37C and 5% CO2 for 24 h, and then 23 nL of compounds dissolved in DMSO, positive controls or DMSO only was transferred to the assay plate using a Pintool station (Kalypsys, San Diego, CA), followed by addition of 1 uL of 17beta-estradiol in assay medium using a Flying Reagent Dispenser (Aurora Discovery, San Diego, CA). After the plates were incubated at 37 C and 5% CO2 for 21.5 h, 1 uL of CellTiter-Fluor reagent (Promega, Madison, WI) of measuring cytotoxicity was added using Flying Reagent Dispenser (FRD) to each well. The assay plates were incubated at 37 C and 5% CO2 for additional 30 min and the fluorescence intensity was quantified by a ViewLux plate reader (PerkinElmer, Shelton, CT). For measuring luciferase reporter gene activity, 4 uL of ONE-Glo reagent (Promega) was added to each plate using an FRD and luminescence was quantified by a ViewLux plate reader after 30 min incubation at room temperature.
% is scaled to controls: 0 for no effect and ±100 for the full control effect.

Going from `CC/C=C\CCOC(C)=O` to `CCCCCOC(=O)CCCCC`, the “activity change, negative = inhibition” value rises from 2.22% to 2.92%.

Compared with `CCSC(=O)N(CC(C)C)CC(C)C`, `CC(C)CCCC(C)N` (stereo not given) is higher in “activity change, negative = inhibition” value: -7.84% for the first, -3.33% for the second.

Compared with `O=C(O)Cc1ccc(CCNS(=O)(=O)c2ccc(Cl)cc2)cc1`, `NC(=O)COCCN1CCN(C(c2ccccc2)c2ccc(Cl)cc2)CC1` (stereo not given) is lower in “activity change, negative = inhibition” value: -9.11% for the first, -10.5% for the second.

Compared with `CCO[Si](CCC1CCC2OC2C1)(OCC)OCC` (stereo not given), `CCN1CCC[C@H]1CNC(=O)c1c(O)c(Cl)cc(Cl)c1OC` is lower in “activity change, negative = inhibition” value: 9.68% for the first, -8.06% for the second.

Going from `NCCCNCCSP(=O)(O)O` to `NC(CSCC(=O)O)C(=O)O` (stereo not given), the “activity change, negative = inhibition” value falls from 1.45% to -4.57%.

Compared with `Cc1ccc(Cl)cc1Cl`, `O=Cc1cccc([N+](=O)[O-])c1` is higher in “activity change, negative = inhibition” value: 0.062% for the first, 0.586% for the second.

First: N[C@H](C(=O)O)c1ccc(O)cc1
Second: C[C@](N)(Cc1ccc(O)cc1)C(=O)O
The “activity change, negative = inhibition” value of the first is higher: 0.422% for the first, -2.02% for the second.

First: CC(C)(CC(=O)O)C(=O)O
Second: CC(=O)CC(C)(C)C1CCCCC1
The “activity change, negative = inhibition” value of the first is lower: -1.32% for the first, -0.0572% for the second.

First: C=CCS(=O)(=O)O
Second: C=C(C)CS(=O)(=O)O
The “activity change, negative = inhibition” value of the first is lower: -8.35% for the first, 4.64% for the second.

Going from `CC(C)NC(=O)NC(C)C` to `C=C[Si](OC(=C)C)(OC(=C)C)OC(=C)C`, the “activity change, negative = inhibition” value falls from 1.11% to -1.55%.

Going from `O=C(O)c1ccccc1OP(=O)(O)O` to `N[C@@H](C(=O)N[C@@H]1C(=O)N2C(C(=O)O)=C(Cl)CS[C@H]12)c1ccccc1`, the “activity change, negative = inhibition” value rises from -6.75% to 16.7%.

First: OC1CCCCC1c1ccccc1 (stereo not given)
Second: O=C1CCCN1C1CCCCC1
The “activity change, negative = inhibition” value of the first is higher: 0.951% for the first, -1.79% for the second.

Compared with `C=C1CC[C@H]2C[C@@H]1C2(C)C`, `C[C@@H]1CCN(C(=O)[C@H](CCCN=C(N)N)NS(=O)(=O)c2cccc3c2NC[C@H](C)C3)[C@@H](C(=O)O)C1` is higher in “activity change, negative = inhibition” value: -1.96% for the first, 10.7% for the second.

Going from `NC(=O)c1ccc(N)cc1` to `O=C(O)COc1nn(Cc2ccccc2)c2ccccc12`, the “activity change, negative = inhibition” value falls from 0.898% to 0.209%.

Going from `CCCCCCOC(=O)CCCCC(=O)OCCCCCC` to `O=C1NC(=O)[C@@]2(CCOc3ccc(F)cc32)N1`, the “activity change, negative = inhibition” value falls from 28.9% to 5.29%.

First: CCO/C([O-])=N/c1c[n+](N2CCOCC2)no1
Second: CCn1nc(C(=O)O)c(=O)c2cc3c(cc21)OCO3
The “activity change, negative = inhibition” value of the first is higher: 15.4% [at 32.5 µM] for the first, -1.09% [at 32.5 µM] for the second.

First: CCc1nccnc1CC
Second: Cc1cccc(C)c1NC(=O)C(C)N (stereo not given)
The “activity change, negative = inhibition” value of the first is lower: -2.07% [at 32.5 µM] for the first, 0.71% [at 32.5 µM] for the second.

In the case of `N#Cc1ccc(C2CCCc3cncn32)cc1` (stereo not given), the “activity change, negative = inhibition” value is reported as -6.51% [at 32.5 µM].

With `O=S(O)CO` the outcome was “inactive”.
With `CO[Si](CCCOCC1CO1)(OC)OC` (stereo not given) the outcome was “inactive”.
With `CCOC(=O)Nc1ccc(NCc2ccc(F)cc2)nc1N` the outcome was “inactive”.

First: COC(=O)NN
Second: CCC=O
The “activity change, negative = inhibition” value of the first is higher: 7.78% [at 95 µM] for the first, 1.8% [at 95 µM] for the second.

From PubChem BioAssay (Tox21)
